From PubChem BioAssay
An excerpt weighted towards active compounds, which were near 2.7% of everything screened.
MITF TRPM1 HTS: MITF TRPM1 promoter activation in melanoma cells; hit rate 0.75% among 300,000; AID 588334; activation, % at 12.5 µM; SK-MEL-5 TRPM1-promoter luciferase, 24 h; % of positive control, neutral wells = 0;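 active means mean activation of at least 80% with every replicate also reaching 80%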
F508del corr: correctors of CFTR F508del function in bronchial epithelial cells. activity (quench increase), % at 7.58 µM. CFBE cells, YFP halide quenching; stimulated with forskolin plus potentiator P3; % fluorescence drop versus neutral controls. hit rate 0.36% among 350,000;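 active means mean added fluorescence quench of at least 8% versus neutral control, with both replicates also reaching 8%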;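 further: cells transiently co-express mutant CFTR-F508del with the halide-sensitive YFP; corrector assay measuring rescue of mutant channel to the surface after 24 h compound exposure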
Env fusion inh: blocks HIV Env-driven cell-cell fusion | inhibition, % at 12.3 µM | HeLa-JRFL Env/CEM21 cell fusion, luciferase | hit rate 1.1% among 360,000;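 active means mean replicate inhibition score of at least 50 and every replicate individually at or above 50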
Wnt act: Wnt/beta-catenin pathway activation; Wnt/beta-catenin reporter cell assay, activator, plate reader; hit rate 1.2% among 300,000; activation, % at 9.35 µM; AID 743398; in the data active means activation above about 30%, passing the limit was not always enough
GSIS activator: GLuc luminescence reporter in INS-1E cells, primary screen for activators of glucose-dependent secretion of insulin; INS-1E GLuc reporter insulin secretion, 2-3 h; activation, % at 16.6 µM; hit rate 0.61% among 370,000; AID 743287;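 active means lowest replicate activation of at least 40%, so every replicate reaches that level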
Of the large screens only hits and unclear results are named; the others gave an inactive call; [ ] = dose if it differs, or a comment.

O=C(CSc1nnc(-c2cccnc2)s1)Nc1ccnc2ccccc12	Env fusion inh 55.4 (no result: F508del corr)
FC(F)Oc1ccc(C2N=C(c3ccccc3)NO2)cc1 (stereo not given)	MITF TRPM1 HTS 117.2, Wnt act 33.9
Cc1noc(C)c1S(=O)(=O)N(C)C[C@H]1OCCCC[C@H](C)Oc2ccc(NC(=O)Nc3ccc4c(c3)OCO4)cc2C(=O)N([C@@H](C)CO)C[C@@H]1C	Env fusion inh 60[16.7 µM] (no result: MITF TRPM1 HTS, Wnt act)
C[C@H](NC(=O)C[C@H]1C[C@@H]2c3cc(NC(=O)NC4CCCC4)ccc3O[C@@H]2[C@@H](CO)O1)c1ccccc1	none (no result: MITF TRPM1 HTS, Wnt act)
COc1ccc(S(=O)(=O)Nc2ccc3c(c2)C(=O)N([C@H](C)CO)C[C@H](C)[C@@H](CN(C)C(=O)Nc2ccc4c(c2)OCO4)OCCCC[C@@H](C)O3)cc1	none (no result: MITF TRPM1 HTS, Wnt act)
O=C(NCCOc1ccccc1)c1cc2ccccc2o1	MITF TRPM1 HTS 102 (no result: F508del corr, GSIS activator)
O=C1CSC(=S)N1N=Cc1ccc2c(c1)OCO2	none
COC(=O)CSC1=C(C#N)C(c2ccc(F)cc2)CC(=O)N1 (stereo not given)	none
C[C@H]1CCCCO[C@H](CN(C)C(=O)Nc2ccc(F)cc2)[C@@H](C)CN([C@@H](C)CO)C(=O)c2cc(NC(=O)Nc3ccc(F)cc3)ccc2O1	Env fusion inh 62.2[16.7 µM] (no result: MITF TRPM1 HTS, Wnt act)
Cc1nnc(NC(=O)c2ccc(Br)cc2)s1	MITF TRPM1 HTS 93.9 (no result: F508del corr, GSIS activator)
COc1ccc2nc(N=Nc3ccc(N(C)C)cc3)sc2c1	none (no result: F508del corr)
Cc1nn(C)cc1NC(=O)C[C@@H]1CC[C@@H]2[C@@H](COc3ccc(NC(=O)C(C)C)cc3C(=O)N2C)O1	none (no result: MITF TRPM1 HTS, Wnt act)
Cc1ccc(N/C=C/c2onc(C)c2[N+](=O)[O-])cc1	MITF TRPM1 HTS 113.4, Wnt act 39.6
Cc1cc(C(=O)CN2C(=O)c3cccc(N)c3C2=O)c(C)n1Cc1cccs1	MITF TRPM1 HTS 106.5 (no result: F508del corr, Env fusion inh, GSIS activator)
Cc1noc(N)c1C(=O)Nc1ccc(C(C)(C)C)cc1	MITF TRPM1 HTS 86, Wnt act 51 (no result: F508del corr, GSIS activator)
COc1ccc(N2C(=O)c3ccccc3NC2c2ccc(OC)c(COc3ccccn3)c2)cc1 (stereo not given)	none (no result: F508del corr)
C[C@@H]1CN([C@H](C)CO)C(=O)Cc2cc(NS(=O)(=O)c3ccc(Cl)cc3)ccc2O[C@H]1CN(C)Cc1ccc(Cl)c(Cl)c1	none (no result: MITF TRPM1 HTS, Wnt act)
CC(/C=N/n1c(COc2ccccc2)n[nH]c1=S)=C\c1ccccc1	none (no result: MITF TRPM1 HTS, F508del corr, Wnt act)
O=C(c1cc(-c2ccc(F)cc2)on1)N1CCCCCC1	MITF TRPM1 HTS 138
CCOc1cc(/C=C2\SC(=S)N(C(C(=O)O)c3ccccc3)C2=O)ccc1O (stereo not given)	F508del corr 14.3
Cc1ccc(-n2c(C)c(C)c3c(N)ncnc32)cc1	none
O=C(NNC(=O)c1ccccc1Cl)c1ccncc1	none
c1ccc2oc(-c3ccn[nH]3)cc2c1	Wnt act 40.0 (no result: MITF TRPM1 HTS)
COc1ccc(C(=O)NCCc2ccc(Cl)cc2)cc1S(=O)(=O)N1CCCCC1C (stereo not given)	Env fusion inh 89 (no result: GSIS activator)
CCCS(=O)(=O)NC(=O)C1(C)CCCN(C(=O)COc2ccc(Cl)cc2Cl)C1 (stereo not given)	none (no result: MITF TRPM1 HTS)
c1ccc(CCNc2nc(-c3ccccn3)nc3ccccc23)cc1	F508del corr 12.7 (no result: MITF TRPM1 HTS)
CCCc1cc(C(=O)Nc2nnc(C)s2)cs1	MITF TRPM1 HTS 85.0 (no result: F508del corr)
CO[C@@H]1CN(C)C(=O)c2cc(NC(=O)C3CCC3)ccc2OC[C@H](C)N(C)C[C@H]1C	none (no result: MITF TRPM1 HTS, Wnt act)
CC(C)(C)c1ccc(C(=O)c2c[nH]c(C(=O)NCCCN3CCOCC3)c2)cc1	none (no result: F508del corr, GSIS activator)
C[C@@H]1CCCCO[C@H](CN(C)C(=O)Nc2ccc(F)cc2)[C@H](C)CN([C@H](C)CO)C(=O)c2cc(NC(=O)CCC(F)(F)F)ccc2O1	none (no result: MITF TRPM1 HTS, Wnt act)
COc1cccc(CN2C[C@@H]3N[C@H](C2)C3c2ccc(-c3ccncc3)cc2)c1 (stereo not given in full)	none (no result: MITF TRPM1 HTS, Env fusion inh, Wnt act)
C(=C\c1ccco1)/c1nc2ccccc2[nH]1	Wnt act 52 (no result: F508del corr)
C[C@H]1CCCCO[C@@H](CN(C)Cc2ccncc2)[C@@H](C)CN([C@@H](C)CO)C(=O)c2cc(NC(=O)Nc3ccccc3)ccc2O1	Env fusion inh 58[16.7 µM] (no result: MITF TRPM1 HTS, Wnt act)
CCCN(CCC)CCCNC(=O)c1cc2cc3ccc(OC)cc3nc2o1	none (no result: F508del corr, GSIS activator)
Cn1cnnc1SCC(=O)Nc1ccc(S(=O)(=O)N2CCOCC2)cc1	F508del corr 12.3
CCS(=O)(=O)N1CCC(c2nc(-c3ccc(C(F)(F)F)cc3)no2)CC1	Env fusion inh 56 (no result: F508del corr, Wnt act, GSIS activator)
CO[C@H]1CN(C)C(=O)c2cc(NS(C)(=O)=O)ccc2OC[C@@H](C)N(C(=O)C2CCC2)C[C@H]1C	none (no result: MITF TRPM1 HTS, Wnt act)
C[C@H](CO)N1C[C@H](C)[C@@H](CN(C)C(=O)C2CCCCC2)OCCCC[C@H](C)Oc2ccc(NC(=O)Nc3ccc4c(c3)OCO4)cc2C1=O	none (no result: MITF TRPM1 HTS, Wnt act)
CCCN(CCC)c1nc(-c2ccccn2)nc2ccccc12	Env fusion inh 71.3
c1ccc(-c2cn3c(n2)SCC3)cc1	none (no result: F508del corr, Env fusion inh, GSIS activator)
N/C(=N\OC(=O)c1ccc(Cl)cc1)c1ccc(Cl)cc1	MITF TRPM1 HTS 96.0 (no result: F508del corr, Env fusion inh, GSIS activator)
CC(C)Sc1nc2c(c(=O)[nH]c(=O)n2C)n1Cc1ccc(Cl)cc1	GSIS activator 77.0 (no result: MITF TRPM1 HTS, F508del corr, Env fusion inh)
